Source: PubChem
Hits are enriched below; roughly 6.9% of the tested compounds scored in any of these assays.
CSC inhib: cancer stem cell inhibition. inhibition, % at 7.5 µM. cancer stem cell-like cells viability, luminescence. 300,000 compounds, 1.1% hits. AID 2717; in the data active means inhibition above about 75%; tested in HMLE shEcad cells
Mdm2 MdmX PPI: inhibitors of human Mdm2/MdmX interaction. SaOS-2 split-luciferase Mdm2/MdmX complementation, luminescence. AID 485346. 330,000 compounds, 3% hits. inhibition, % at 8 µM. O15151+Q00987;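 active means inhibition of at least 50% at 8 µM in the primary screen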
Target sequence (O15151 whole entry, looked up): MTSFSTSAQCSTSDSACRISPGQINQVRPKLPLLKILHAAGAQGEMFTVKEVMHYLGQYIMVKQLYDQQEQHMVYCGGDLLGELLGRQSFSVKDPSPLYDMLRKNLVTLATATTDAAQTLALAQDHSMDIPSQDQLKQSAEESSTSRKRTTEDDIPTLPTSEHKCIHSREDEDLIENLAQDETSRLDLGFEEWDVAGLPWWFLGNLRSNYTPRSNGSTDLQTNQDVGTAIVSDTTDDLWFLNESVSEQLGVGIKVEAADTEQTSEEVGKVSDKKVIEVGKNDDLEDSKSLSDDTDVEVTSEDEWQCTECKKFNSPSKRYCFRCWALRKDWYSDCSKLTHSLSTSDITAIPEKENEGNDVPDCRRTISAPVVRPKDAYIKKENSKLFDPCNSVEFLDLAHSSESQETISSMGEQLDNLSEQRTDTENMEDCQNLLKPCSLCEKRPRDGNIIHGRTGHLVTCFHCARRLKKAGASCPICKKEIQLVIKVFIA
Target sequence (Q00987 whole entry, looked up): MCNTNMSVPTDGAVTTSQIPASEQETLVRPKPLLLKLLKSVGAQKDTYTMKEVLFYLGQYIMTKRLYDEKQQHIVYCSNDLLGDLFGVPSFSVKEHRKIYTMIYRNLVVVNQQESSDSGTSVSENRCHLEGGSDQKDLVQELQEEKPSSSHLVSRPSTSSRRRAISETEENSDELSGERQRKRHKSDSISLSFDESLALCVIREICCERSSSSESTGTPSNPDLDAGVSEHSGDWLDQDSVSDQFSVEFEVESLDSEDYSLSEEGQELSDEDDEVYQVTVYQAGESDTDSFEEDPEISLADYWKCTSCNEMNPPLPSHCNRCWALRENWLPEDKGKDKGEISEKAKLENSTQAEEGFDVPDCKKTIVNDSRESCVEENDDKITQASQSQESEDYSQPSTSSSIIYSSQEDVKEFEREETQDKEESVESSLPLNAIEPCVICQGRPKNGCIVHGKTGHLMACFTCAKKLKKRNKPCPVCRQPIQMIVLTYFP
NR3A LBD binder: modulators (binders) of human NR3A ligand-binding domain | NR3A LBD differential scanning fluorimetry, Tm shift; 0% = protein alone, 100% = glycine-bound protein | Tm shift relative to glycine control, % at 25 µM | 340,000 compounds, 2.5% hits;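 active means melting temperature shift of at least 10% of the positive control shift, at one fixed dose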
Beta apoptosis: blocks beta cell apoptosis; INS-1E cytokine-induced death, ATP luminescence, 48 h; percent of positive-control rescue, neutral wells zero; protection from apoptosis, % (no concentration beside the values); 300,000 compounds, 0.8% hits;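 active means Every replicate reaches about 75%, or at least half do and their mean reaches it too, limit read from the data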;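 further: higher means more ATP so stronger rescue from cytokine killing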
SKKanGAS inh: SKKanGAS growth inhibition; inhibition, % at 7.5 µM; S. pyogenes SKKanGAS, kanamycin growth, BacTiter-Glo, 6 h; 300,000 compounds, 1.3% hits;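 active means mean replicate score, as percent of positive control median, at least 50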;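 further: strain carries kanamycin resistance gene driven by streptokinase promoter and grows in 40 µg/ml kanamycin; loss of luminescence reflects streptokinase promoter inhibition or plain growth inhibition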
MPTP block: permeability transition pore inhibition; isolated mouse mitochondria, Ca2+ swelling absorbance, 30 min; inhibition, % at 10 µM; 360,000 compounds, 1.4% hits; AID 602449;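 active means inhibition of 50% or more, scaled per plate between neutral and stimulator controls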
MPTP counter: membrane potential counter-screen of mitochondrial pore inhibitors | shares compounds with MPTP block | 5,000 compounds, 78% hits | inhibition, % at 10 µM | isolated mitochondria, Rhodamine 123 fluorescence; in the data active means inhibition above about 22%
MPTP abs DR: MPTP inhibition, dose response swelling confirmation. shares compounds with MPTP block. isolated mitochondria swelling, absorbance. IC50, µM. 780 compounds, 58% hits; in the data active means IC50 below about 20 µM
MPTP counter DR: active in counter-screen for permeability transition pore inhibitors | shares compounds with MPTP block | isolated mitochondria counterscreen, fluorescence read-out | IC50, µM | 780 compounds, 49% hits; in the data active means IC50 below about 80 µM
A number is an active result; n = inactive; u = inconclusive; x = no result given.

SMILES	CSC inhib	Mdm2 MdmX PPI	NR3A LBD binder	Beta apoptosis	SKKanGAS inh	MPTP block	MPTP counter	others
OC1CC2CCC(C1)N2CCCN1c2ccccc2Sc2ccc(Cl)cc21 (centres undefined)	x	x	n	x	x	76	n	MPTP abs DR=4;MPTP counter DR=74
O=C(Nc1ccc(N2CCOCC2)cc1)Nc1ccc(Cl)c(Cl)c1	n	n	33.3	n	n	93.2	79.5
Cc1ccc(S(=O)(=O)N2CC(O)CC2C(=O)OCC(=O)Nc2ccc([N+](=O)[O-])cc2C(F)(F)F)cc1C (centres undefined)	n	n	n	n	x	n	x
CC(C)(C)c1cc(C(=O)N/N=C/c2cc3c(cc2Br)OCO3)n[nH]1	n	n	n	n	n	n	x
CCOC(=O)c1oc2ccc(Br)cc2c1NC(=O)CN1CCN(C)CC1	n	n	n	n	x	69.4	n
COc1cccc(-c2ccc(C#N)c(OC(=O)c3ccc(Cl)cc3)n2)c1	n	n	n	n	n	n	x
O=C(Nc1cc(S(=O)(=O)Nc2ccc(Cl)cc2)ccc1O)c1ccc(S(=O)(=O)N2CCCCCC2)cc1	n	n	29.6	n	n	90.9	41.6
O=C(NNc1ccc([N+](=O)[O-])cc1)Nc1ccccc1	n	n	n	n	n	n	x
O=C(/C=C/c1cccs1)Nc1ccc([N+](=O)[O-])cc1	n	n	26.1	n	n	81.0	74.5
COC(=O)c1ccc2nc(-c3cccc(Br)c3)c(Cc3ccccc3)n2c1	x	x	x	x	x	n	x
CCOc1ccc2nc(SCC(=O)Nc3ccc4c(c3)OCO4)sc2c1	n	n	19.1	n	n	75.3	69.0
O=C(COC(=O)CNC(=O)c1cccs1)Nc1ccc(C(F)(F)F)cc1[N+](=O)[O-]	n	n	n	n	n	n	x
Oc1ccccc1C=NNC(=S)Nc1ccc(F)cc1	x	x	14.3	x	x	62.6	71.4
O=C(c1ccc(NC(=S)Nc2ccc(Cl)c(Cl)c2)cc1)N1CCCC1	n	x	15.0	n	n	103.0	92.0
CC(=O)CS(=O)(=O)c1ccc(Oc2ccc(S(=O)(=O)CC(C)=O)cc2)cc1	n	n	n	n	n	n	x
N#C/C(=C/c1ccc(Sc2nc3ccccc3[nH]2)o1)c1cccc(F)c1	n	n	n	n	n	85.1	86.7
Fc1ccc(C2c3cccn3CCN2C(=S)Nc2cccc(Br)c2)cc1 (centres undefined)	n	n	n	n	n	90.3	66.4
CC(C)(C)c1ccc(CNc2ccc([N+](=O)[O-])cn2)cc1	n	x	n	n	n	56	75
O=C(COc1ccccc1)NC(=S)Nc1ccc2c3c(cccc13)CC2	n	n	n	n	n	n	x
CCOC(=O)c1ccc(NC(=S)NCc2ccco2)cc1	n	n	n	n	n	65.0	72.2
O=C(Cc1ccccc1)NCc1ccc2c(c1)OCO2	n	n	n	n	n	n	x
N#C/C(=C/c1ccc(Sc2nc3ccccc3[nH]2)o1)c1ccccc1F	x	n	n	n	n	95.6	83.4
Cc1ccc(S(=O)(=O)Nc2ccc(N=Nc3ccc(O)cc3)cc2)cc1	n	n	14	n	n	56	43
Cc1ccc(S(=O)(=O)NC(=O)C2(C)CCN2C(=O)C2CCCCC2)nc1 (centres undefined)	x	x	x	x	x	n	x
O=C(Nc1nc(-c2cc3ccccc3o2)cs1)c1ccc(S(=O)(=O)N2CCCC2)cc1	n	n	n	n	n	63	82
SMILES	CSC inhib	Mdm2 MdmX PPI	NR3A LBD binder	Beta apoptosis	SKKanGAS inh	MPTP block	MPTP counter	others
CCOC(=O)c1c(/N=C/c2cc(C)ccc2O)sc2c1CCN(C)C2	n	n	n	n	n	85.1	n	MPTP abs DR=n;MPTP counter DR=76
Oc1c(Cl)cc(Cl)cc1/C=N/NC(=S)NC1CC2C=CC1C2 (centres undefined)	100.2	n	12.0	x	110.9	88.7	62.5
Cc1csc2ncnc(NNC(=O)c3ccc(Cl)cc3)c12	n	n	n	n	n	55	39
COc1ccc(NC(=O)Nc2ccc(F)c(Cl)c2)cc1	n	n	31	n	n	87	85
N#C/C(=N\Nc1ccc(S(=O)(=O)N2CCc3ccccc32)cc1)C(N)=S	n	n	23	n	u	99	67
COc1ccccc1CNc1nc(NCc2ccccc2F)c2sccc2n1	x	x	x	x	x	101	104
Cc1c(OCC(=O)N2CCN(c3ccccc3)CC2)ccc2c3c(c(=O)oc12)CCCC3	n	n	n	x	n	n	x
CC(=O)c1cccc(NS(=O)(=O)c2ccc(N/C=C/C(=O)c3ccc(F)cc3)cc2)c1	n	n	18.1	111.8	n	108.1	94.4
CCOC(=O)CSc1nc2ccc(Nc3nc(N4CCOCC4)nc(N4CCOCC4)n3)cc2s1	n	n	n	n	n	n	x
COc1ccc(NS(=O)(=O)c2ccc3oc(SCc4ccc(F)cc4)nc3c2)cc1	n	n	12.6	n	n	60.0	50.0
COc1ccccc1CN1CCC(n2nccc2NC(=O)CCOc2ccccc2)CC1	n	n	n	n	n	n	x
CCCCCCNCC(=O)N1CCC(Cc2ccccc2)CC1	n	n	n	n	n	85.7	n	MPTP abs DR=11.3;MPTP counter DR=44.5
N#CC(=C1C=C(Br)C(=NO)C=C1Cl)c1ccc(Cl)cc1	x	x	x	x	x	83	85
CC(C)CC(C(=O)Nc1oc(-c2ccccc2)c(-c2ccccc2)c1C#N)N1C(=O)c2ccccc2C1=O (centres undefined)	n	n	n	n	n	74	69
Cc1cccc(C2CC(c3ccccc3)=NN2c2ccc(S(N)(=O)=O)cc2)c1 (centres undefined)	x	x	x	x	x	n	x
O=C(Nc1cc(Sc2nc3ccccc3s2)cc([N+](=O)[O-])c1)c1cccc(F)c1F	n	n	n	x	n	94	71
O=C(Nc1ccc(Cl)c(Cl)c1)Oc1ccc(NC(=O)c2ccco2)cc1	x	n	27	n	72	102	77
CCOc1cccc(CNCCO)c1OCc1ccc(Cl)cc1Cl	x	n	n	n	n	94	n	MPTP abs DR=4.5;MPTP counter DR=20
O=C(C[n+]1ccc(-c2nnc3n2CCC3)cc1)c1ccc(Cl)cc1	n	n	n	n	n	n	x
COc1ccc(CNC(=O)[C@@H](NC(=O)C2CCN(S(=O)(=O)c3ccccc3)CC2)C(C)C)cc1	n	n	n	n	n	n	x
COc1cc(OC)c(OC)cc1CNC(=O)c1cccc(S(=O)(=O)N2CCc3ccccc3C2)c1	x	n	n	x	x	98	104
C=C(c1ccccc1C)[n+]1ccccc1	n	n	n	n	n	n	x
O=C(CCNS(=O)(=O)c1ccccc1F)NC1CCCCCC1	x	n	n	n	x	n	x
C(=C\c1nc(N2CCCC2)c2ccccc2n1)/c1ccccc1	n	n	n	n	n	89.7	94.8
CCCc1nc(SC2CCCC2)c2c(=O)n(C)c(=O)n(C)c2n1	n	n	n	n	n	72	n	MPTP abs DR=n;MPTP counter DR=70
CCOc1cc(S(=O)(=O)n2ccnc2)ccc1Br	n	n	n	n	n	n	x
COC(=O)[C@]12CCCCC=C1N(CCc1ccc(OC)c(OC)c1)C(=O)[C@H](CC(=O)NCc1ccc(C)o1)C2	x	x	x	x	x	n	x
Cc1onc(-c2c(Cl)cccc2Cl)c1C(=O)NCc1ccco1	n	n	n	n	n	71.9	n	MPTP abs DR=n;MPTP counter DR=n
